Compound activity as filed in PubChem BioAssay.
POLI inh = DNA polymerase iota (human) inhibition; Pol iota fluorescent replication assay, 10 min; Potency, µM (highest dose often 115 µM), for the others: at the highest dose activity, negative = inhibition, hits mostly inhibitors; hit rate 1% among 390,000
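Fluorescent replication assay read twice, at 0 min and 10 min after adding 50 nM (final) substrate. Enzyme (10 nM) and compounds were first incubated 15 min at room temperature; enzyme-free buffer wells were negative controls.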
WRN helicase inh = inhibitors of human WRN helicase; WRN helicase unwinding, fluorescent forked duplex, kinetic; hit rate 0.46% among 360,000; AID 651768; Potency, µM (titrated, usually from 114 µM), for the others: at the highest dose activity change, negative = inhibition, usual class: inhibitors; also: % is scaled to controls: 0 for no effect and ±100 for the full control effect; nearly all actives have a fitted effect of over 55% in size
Target sequence (Q14191 whole entry, looked up): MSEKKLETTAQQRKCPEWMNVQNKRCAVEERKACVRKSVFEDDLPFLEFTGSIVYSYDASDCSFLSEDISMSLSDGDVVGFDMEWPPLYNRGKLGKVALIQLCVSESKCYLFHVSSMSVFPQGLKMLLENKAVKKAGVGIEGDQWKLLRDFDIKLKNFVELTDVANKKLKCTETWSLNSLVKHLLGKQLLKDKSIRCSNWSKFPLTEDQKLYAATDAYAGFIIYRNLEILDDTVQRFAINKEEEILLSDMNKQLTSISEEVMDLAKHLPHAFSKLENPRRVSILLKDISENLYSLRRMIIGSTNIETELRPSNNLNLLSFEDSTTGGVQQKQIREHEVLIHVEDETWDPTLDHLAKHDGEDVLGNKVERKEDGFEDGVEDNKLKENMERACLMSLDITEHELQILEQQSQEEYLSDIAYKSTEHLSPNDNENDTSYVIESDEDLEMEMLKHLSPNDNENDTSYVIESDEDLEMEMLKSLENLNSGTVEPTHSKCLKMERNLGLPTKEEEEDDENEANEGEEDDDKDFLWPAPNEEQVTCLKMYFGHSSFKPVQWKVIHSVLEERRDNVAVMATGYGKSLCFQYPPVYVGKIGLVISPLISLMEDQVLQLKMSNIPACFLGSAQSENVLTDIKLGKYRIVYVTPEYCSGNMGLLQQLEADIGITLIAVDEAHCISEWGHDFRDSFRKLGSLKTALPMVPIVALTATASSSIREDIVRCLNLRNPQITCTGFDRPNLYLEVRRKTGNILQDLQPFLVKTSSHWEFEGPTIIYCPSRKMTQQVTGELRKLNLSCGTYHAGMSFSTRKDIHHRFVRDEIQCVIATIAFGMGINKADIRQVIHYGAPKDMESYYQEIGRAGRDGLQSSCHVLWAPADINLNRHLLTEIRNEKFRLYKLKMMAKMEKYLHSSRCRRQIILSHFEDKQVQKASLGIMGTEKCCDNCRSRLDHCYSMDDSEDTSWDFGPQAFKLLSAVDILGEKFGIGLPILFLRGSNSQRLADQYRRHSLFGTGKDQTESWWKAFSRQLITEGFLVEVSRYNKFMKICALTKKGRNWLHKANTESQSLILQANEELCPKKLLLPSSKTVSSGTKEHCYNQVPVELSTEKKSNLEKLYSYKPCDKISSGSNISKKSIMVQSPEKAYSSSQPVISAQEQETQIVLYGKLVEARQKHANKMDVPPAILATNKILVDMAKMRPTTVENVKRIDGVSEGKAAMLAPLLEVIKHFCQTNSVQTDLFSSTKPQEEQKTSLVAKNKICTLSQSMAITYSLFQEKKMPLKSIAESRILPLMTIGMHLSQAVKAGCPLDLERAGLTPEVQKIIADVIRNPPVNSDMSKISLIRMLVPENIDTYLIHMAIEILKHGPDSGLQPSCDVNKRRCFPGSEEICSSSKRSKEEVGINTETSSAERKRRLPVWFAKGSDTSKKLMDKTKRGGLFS
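Fluorescence dequenching readout, ex 525 nm/em 598 nm, kinetic mode: forked duplex DNA (100 nM final) with adjacent fluorophore and quencher unwound by WRN (20 nM final) with 2 mM ATP. Compound preincubation 15 min, room temperature.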
Pol kappa inh-1 = blocks human DNA polymerase kappa activity; purified Pol kappa, fluorescent DNA synthesis assay, 10 min; hit rate 0.53% among 400,000; Potency, µM (top dose mostly 107 µM), inactives show at the highest dose activity, negative = inhibition, most hits filed as inhibitors; AID 588579; also: % is scaled to controls: 0 for no effect and ±100 for the full control effect
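Kinetic fluorescence readout at 0 and 10 min followed reaction start with substrate at 50 nM final. Beforehand, enzyme (10 nM Pol kappa) stood 15 min with compound at room temperature; buffer-only wells were negative controls.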
Pol beta inh = DNA polymerase beta (human) inhibition; P06746; Pol beta primer extension/strand displacement, fluorescence kinetic; Potency, µM (top dose mostly 114 µM), inactives show at the top dose activity change, negative = inhibition, most hits filed as inhibitors; hit rate 1.3% among 340,000; also: % is scaled to controls: 0 for no effect and ±100 for the full control effect
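Reaction started by 50 nM substrate onto compound-treated Pol beta (10 nM, 15 min preincubation, room temperature); plates read at 0 min and 10 min. Normalized concentration-effect data fitted by four-parameter Hill equation.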
Pol eta inh-1 = blocks human DNA polymerase eta activity; AID 588591; hit rate 1.2% among 390,000; recombinant Pol eta, fluorescent DNA replication assay; Potency, µM (titrated, usually from 114 µM), for inactives: at the top dose activity change, negative = inhibition, most hits filed as inhibitors; Q9Y253; also: % is scaled to controls: 0 for no effect and ±100 for the full control effect
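Fluorescent replication assay: 50 nM final substrate added after a 15 min room-temperature compound preincubation with 10 nM enzyme. Signal taken at 0 min and again at 10 min.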
FEN1 inhibitor = blocks human flap endonuclease 1 | Recombinant FEN1 flap cleavage, fluorescence, 15 min | AID 588795 | Potency, µM (series often up to 114 µM), for the others: at the top dose activity change, negative = inhibition, hits mostly inhibitors | hit rate 0.35% among 390,000; also: % is scaled to controls: 0 for no effect and ±100 for the full control effect; nearly all actives have a fitted effect of over 65% in size
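FEN1 at 10 nM preincubated with compounds 15 min at room temperature, then flap DNA substrate added at 50 nM final. Signal read at 0 and 15 min; concentration-response fitted with four-parameter Hill equation.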
POLI cherry-pick = Human Pol iota inhibitor confirmatory assay | shares compounds with Pol kappa inh-1 | Pol iota primer extension, TAMRA/BHQ fluorescence | Potency, µM, actives largely listed as inhibitors | hit rate 77% among 1,500 | AID 720496
Pol kappa inh-2 = confirmation of human DNA polymerase kappa inhibitors; shares compounds with Pol eta inh-1; AID 720501; hit rate 76% among 920; purified Pol-kappa, fluorescent strand-displacement substrate; Potency, µM, actives largely listed as inhibitors
Pol eta inh-2 = Pol eta (human) inhibition, cherry-pick confirmation; Pol eta primer extension, TAMRA/BHQ fluorescence, 10 min; Potency, µM, usual class: inhibitors; shares compounds with Pol eta inh-1; AID 720502; hit rate 64% among 2,600
* hit, by the source's call; ? = inconclusive; · = not tested or not shown; [ ] = dose if it differs, or a comment. Most compounds without a hit are left out; they make up all but 2.4% or so of the library. Calls follow the shape of the dose curve; as a rule, active = well fitted curve in the direction sought with a large enough effect; inconclusive = small, poorly fitted or top-dose-only effect, or another doubt; inactive = no such curve, though single readings can be large; an effect the other way counts as inactive or inconclusive. Potency is read from the fitted curve at half-maximal effect.

SMILES	POLI inh	WRN helicase inh	Pol kappa inh-1	Pol beta inh	Pol eta inh-1	FEN1 inhibitor	POLI cherry-pick	Pol eta inh-2	others
Cc1cc2ccc(Cl)nc2nc1C	34%	·	5%	·	·	17%	·	·
CC[C@H](C)[C@H](NC(=O)[C@H](Cc1ccc(O)cc1)NC(=O)[C@@H]1CCCN1C(=O)[C@@H](N)CCCN=C(N)N)C(=O)N[C@@H](CC(C)C)C(=O)O	·	·	17%[60.1 µM]	·	·	·	·	·
Nc1nonc1-c1nc2ccccc2n1Cc1c(Cl)cccc1Cl	14%	·	-17%	6%	-24%	4%	·	·
COC(=O)c1ccc(COc2ccc(/C=N/Nc3nc(C)cc(=O)[nH]3)cc2)cc1	?	-10%[11.6 µM]	-7%	20µM*	89µM*	?	·	·	Pol kappa inh-2=?
C=C(C)C(=O)Nc1cccc(C2=NOC3(C2)C[C@H](C(N)=O)N(C(=O)c2ccccc2C(=O)c2ccccc2)C3)c1 (stereo partly drawn)	45µM*	?	?	8.9µM*	5.6µM*	-4%	47*	19*
Cc1nnc(SCC(=O)NC(=O)NCc2ccco2)s1	-4%	-9%	-8%	-12%	-1%	-5%	·	·
O=C1C2C(C(=O)N1/N=C/c1cc([N+](=O)[O-])c(O)cc1O)C1C=CC2C12CC2 (stereo not drawn)	20µM*	?	50µM*	11µM*	10µM*	-32%	42*	30*
CCCCC/C=C\C\C=C/C=C/C=C/[C@@H](SC[C@H](N)C(=O)O)[C@@H](O)CCCC(=O)O	·	·	0%[19.4 µM]	·	·	·	·	·
O=C(/C=C/c1ccc([N+](=O)[O-])cc1)Oc1ccc(/C=N/NC(=O)c2ccncc2)cc1	79µM*	-13%[11.6 µM]	22µM*	-2%	?	?	?	·
C=CCn1c(O)c(N=NC(=O)CNC(=O)/C=C/c2ccco2)c2ccccc21	28µM*	?	?	14µM*	50µM*	?	38*	76*
COc1cc(/C=C(\C#N)c2nc3ccccc3s2)cc([N+](=O)[O-])c1O	?	?	89µM*	40µM*	?	?	75*	76*
CC(C)(C)c1ccc(-c2nc(SCC(=O)Nc3ccc(Cl)cc3)[nH]c(=O)c2C#N)cc1	45µM*	·	?	79µM*	28µM*	20µM*	?	?	Pol kappa inh-2=?
O=C1C[C@H]2C=CCc3cccc(c32)CN1Cc1cccc(F)c1	29%	·	0%	·	·	-17%	·	·
CN=c1scc(C)n1/N=C/c1cc(Br)c(O)c(OC)c1	168%	-5%	-4%	1%	-8%	2%	·	·
C/C=C/C/C=C/CCC(=O)[C@H]1O[C@H]1C(N)=O	·	·	3%[19.4 µM]	·	·	·	·	·
O=C(/C=C/c1ccc(O)c(O)c1)NC(=O)c1ccccc1O	?	56µM*	32µM*	10µM*	7.9µM*	?	?	60*
COc1cccc(NC(=O)CSc2nccn2Cc2ccc3c(c2)OCO3)c1	-7%	·	-9%[60.1 µM]	32%	·	-23%	·	·
Cc1cccc(C)c1-n1cccc1/C=C1\SC(=S)N(c2cccc(C(=O)O)c2)C1=O	?	?	-16%	40µM*	?	?	?	?	Pol kappa inh-2=60*
CC(=O)c1cnc(N(C)C)s1	-3%	9%	-1%	-1%	-7%	15%	·	·
